Screens: PubChem BioAssay, University of Kansas High Throughput Screening Laboratory
This excerpt belongs to a sample that is enriched for hits.
Pf apPOL block: Pf-apPOL DNA polymerase inhibition. AID 1794808. actives 0.25% (n = 210,000). inhibition, % at 10 µM. Recombinant Pf-apPOL, molecular beacon fluorescence, 1.5 h
mHTT-CaM PPI inh: mHTT-calmodulin interaction abrogation | P42858 | AID 1671202 | AlphaScreen His-mHTT/GST-CaM binding, luminescence | inhibition, % at 15 µM | actives 3.6% (n = 190,000)
Of the large screens only hits and unclear results are named; the others gave an inactive call. No stated cut-off is given here; in the data, active means inhibition above about 50%; inactive means the rest.

CN(C)CC1C(=O)N(c2ccccc2)N(c2ccccc2)C1=O	mHTT-CaM PPI inh 72
COC(=O)c1ccc(-c2ccccc2O)cc1	none
COc1ccc(-c2cc(C(F)(F)F)n3nc(C(=O)Nc4cccnc4Cl)cc3n2)cc1	none
O=c1[nH]c(SCc2ccccc2Cl)nc2c1CN(Cc1ccccc1)CC2	none
Cc1ccc(Nc2ccc(NC(=O)c3snnc3C)cc2)nn1	mHTT-CaM PPI inh 100.1
Cc1ccc(/C=C2\N=C(c3ccccc3C)OC2=O)cc1	none
Cn1cccc1C(CNC(=O)C12CC3CC(CC(C3)C1)C2)N1CCc2ccccc2C1 (configuration not stated)	none
CC(C)C(=O)NCc1csc(C2CCCN(C(=O)C3CCCCC3)C2)n1 (configuration not stated)	none
CN(Cc1ccco1)S(=O)(=O)c1ccc2[nH]c3c(c2c1)CCCCC3	mHTT-CaM PPI inh 78
CC(C)c1noc(COC2CCCN(C(=O)c3cnccn3)C2)n1 (configuration not stated)	none
COc1cccc(OCCNC(C)(C)C)c1	none
COc1cc([N+](=O)[O-])cc2c1NC(c1ccccc1Cl)C1CC=CC21 (configuration not stated)	none
Cn1nc(C(=O)NCc2ccc(F)cc2)c2c1CCN(C(=O)c1ccccc1F)C2	mHTT-CaM PPI inh 82
CC(C)(C)OC(=O)N1Cc2ccccc2CC1C(=O)NCCN1CCOCC1 (configuration not stated)	none (no result: mHTT-CaM PPI inh)
CN(CCCNC(=O)C1CCN(c2ccc(N3CCCCC3)nn2)CC1)c1ccccc1	mHTT-CaM PPI inh 54
OCc1nc2ccccc2n1Cc1ccc(Cl)c(Cl)c1	mHTT-CaM PPI inh 73
OC(CN1CCCCC1)Cn1c2ccc(Br)cc2c2cc(Br)ccc21 (configuration not stated)	none (no result: mHTT-CaM PPI inh)
Cc1ccc(S(=O)(=O)N2CCSC2c2ccccc2Cl)c(C)c1 (configuration not stated)	none
Fc1ccc(CN2CCc3nc(Nc4ccc5c(c4)OCCO5)ncc3C2)cc1F	mHTT-CaM PPI inh 53
NC(=O)CC12CC3CC(C1)CC(c1ccccc1)(C3)C2	none
Cc1ccc(NC(=O)N2CCCC(CCC(=O)NCC3CCCCC3)C2)cc1 (configuration not stated)	none
COCCN1C(=O)c2ccccc2C(C(=O)Nc2ccc(OC)c(OC)c2)C1c1ccc(F)cc1 (configuration not stated)	none
COc1cc([N+](=O)[O-])cc2c1NC(c1cccc(Cl)c1Cl)C1CC=CC21 (configuration not stated)	none
O=C(Nc1ccccn1)c1cc(I)ccc1Cl	none
CC(C)C1C(=O)N(Cc2cn(Cc3ccco3)nn2)CCS(=O)(=O)N1Cc1ccc(-c2cccc(N(C)C)c2)cc1 (configuration not stated)	mHTT-CaM PPI inh 65.3
Cc1ccccc1Nc1cc(C(=O)N2CCSCC2)nc2ccccc12	none
O=C(CSc1cccc2cccnc12)NC1CCCCC1	none
Cc1ccc(NC(=O)C2CCCN(c3nccc4sccc34)C2)cc1F (configuration not stated)	none
CCC(C(=O)Nc1ccccc1C)c1ccccc1 (configuration not stated)	none
CC1=NN(C(=O)COc2cc(C)c(Cl)c(C)c2)C(O)(C(F)(F)F)C1 (configuration not stated)	none
Cc1cc(Br)ccc1N1CCC(C(=O)NCc2ccncc2)C1=O (configuration not stated)	none
COc1ccc(C(NC(=O)CC(C)C)c2ccc3cccnc3c2O)cc1OC (configuration not stated)	none
CC1=NN(c2ccc(Cl)c(Cl)c2)C(=O)/C1=C/c1ccc(N(C)C)cc1	none
CC(=O)Nc1ccc(OCC(O)Cn2c3ccccc3c3ccccc32)cc1 (configuration not stated)	none
CC(C)(C#N)OC(=O)NC1CCCCC1	none
COc1cc2c(cc1N)OCO2	mHTT-CaM PPI inh 54.3 (no result: Pf apPOL block)
Cc1ccc(N2C(=O)CCC2(C)C(=O)NCCCOC(C)C)c(C)c1 (configuration not stated)	none
COc1ccc(NC(=O)NCCNc2ccc(C)nn2)cc1Cl	none
COc1cc(Nc2ncc3c(n2)CCN(Cc2cccc(OC)c2OC)C3)cc(OC)c1	none
CCNC(=O)N1CC=C(C(=O)Nc2ccccc2F)CC1	none
COc1ccccc1C(=O)N1CCCC(c2nnc(C)s2)C1 (configuration not stated)	none
Cc1ccc(N2C(=O)c3ccc(Cl)cc3C2=O)cc1	none
Cc1ccccc1-n1cc2c(c1-c1ccccc1)c(=O)n(C)c(=O)n2C	none
CCN(CC)C(=NS(=O)(=O)c1ccc(C)cc1C)c1ccccc1	none
CC1=C(C(=O)Nc2ccccc2)C(c2ccc(OCc3ccccc3)cc2)n2ncnc2N1 (configuration not stated)	none
CN1CCC2(CC1)N=C(c1ccccc1O)CC(c1ccccc1O)N2 (configuration not stated)	none
COc1ccc(C2=N/C(=C\c3ccc(F)cc3)C(=O)O2)cc1OC	none
CCOC(=O)c1ccc(NC(=O)CSc2nnc(-c3cccn(CC)c3=O)n2C)cc1	none
Cc1cccc(CNC(=O)c2cc3n(n2)CCCN(Cc2ccc(Cl)cc2)C3=O)c1	none
CC(C)(C)c1ccc(N2C(=O)CC(c3ccccc3)C2=O)cc1 (configuration not stated)	none (no result: mHTT-CaM PPI inh)
CN(C)c1ccc(NC(=O)c2ccc(N(C)C)cc2)cc1	mHTT-CaM PPI inh 72
O=C(NCc1ccco1)Nc1ccc2nc(-c3ccco3)c(-c3ccco3)nc2c1	mHTT-CaM PPI inh 96
Cc1ccc(CN2C(=O)/C(=C/C(=O)O)Sc3ccccc32)cc1	mHTT-CaM PPI inh 60
Cc1ccccc1CN1C(=O)C(=O)c2cc(Cl)ccc21	mHTT-CaM PPI inh 51
CCOCC(=O)N1CCCC(c2ccnc(Nc3ccc(C)cc3)n2)C1 (configuration not stated)	none
O=C1c2cccnc2C(=O)N1Cc1ccc(Cl)cc1	none
O=C(CSc1cn(CCNC(=O)c2ccccc2F)c2ccccc12)NCc1ccco1	none
COc1ccc(C)cc1NCc1ccc([N+](=O)[O-])cc1	mHTT-CaM PPI inh 85.5
Cc1nn(Cc2ccc(C(=O)Nc3cc(Cl)cc(Cl)c3)o2)c(C)c1Br	none (no result: mHTT-CaM PPI inh)
CCN1CCN(c2ncc3c(n2)CCN(CCc2ccccc2)C3)CC1	mHTT-CaM PPI inh 97
O=C1C(=Cc2ccccc2F)Oc2cc(O)ccc21	none
COc1ccc(NC(=O)CN2CCN(C3c4ccccc4-c4ccccc43)CC2)cc1	mHTT-CaM PPI inh 55
COc1ccc(OC)c(C=C2SC(=S)N(C(C)C(=O)O)C2=O)c1 (configuration not stated)	none
COC(=O)C1CN(CCc2ccccc2)CCS(=O)(=O)N1Cc1ccccc1 (configuration not stated)	none
COc1ccc(C)cc1NCc1ccc(SC)cc1	mHTT-CaM PPI inh 59.0
CCCC(=O)NC(/C=C/c1ccccc1)c1cc([N+](=O)[O-])c2cccnc2c1O (configuration not stated)	none
